# Screening results deposited in PubChem by Buhrlage Lab, Dana-Farber Cancer Institute and Novartis Institutes for BioMedical Research (Cambridge, Mass).
# Hits are enriched below; roughly 5% of the tested compounds scored in any of these assays.
# UCHL1 inh: inhibitors of human UCHL1 deubiquitinase; AID 1645859, 2021; inhibition, % at 20 µM; Ubiquitin carboxyl-terminal hydrolase isozyme L1 (Homo sapiens), P09936; purified UCHL1, Ub-rhodamine cleavage fluorescence; hit rate 0.2% among 47,000
# USP10 block: inhibitors of human USP10 deubiquitinase; hit rate 1.1% among 47,000; Ubiquitin carboxyl-terminal hydrolase 10 (Homo sapiens), Q14694; inhibition, % at 20 µM; AID 1645856, 2021; purified USP10, Ub-rhodamine fluorescence, 60 min
# USP7 block: inhibitors of human USP7 deubiquitinase; AID 1645854, 2021; inhibition, % at 20 µM; purified USP7, Ub-rhodamine cleavage fluorescence; hit rate 0.3% among 47,000
# USP8 inh: inhibitors of human USP8 deubiquitinase. hit rate 4.2% among 47,000. inhibition, % at 20 µM. Ubiquitin carboxyl-terminal hydrolase 8 (Homo sapiens), P40818. purified USP8, Ub-rhodamine cleavage fluorescence, 30 min. AID 1645853, 2021
# Target sequence (P40818 whole entry, looked up): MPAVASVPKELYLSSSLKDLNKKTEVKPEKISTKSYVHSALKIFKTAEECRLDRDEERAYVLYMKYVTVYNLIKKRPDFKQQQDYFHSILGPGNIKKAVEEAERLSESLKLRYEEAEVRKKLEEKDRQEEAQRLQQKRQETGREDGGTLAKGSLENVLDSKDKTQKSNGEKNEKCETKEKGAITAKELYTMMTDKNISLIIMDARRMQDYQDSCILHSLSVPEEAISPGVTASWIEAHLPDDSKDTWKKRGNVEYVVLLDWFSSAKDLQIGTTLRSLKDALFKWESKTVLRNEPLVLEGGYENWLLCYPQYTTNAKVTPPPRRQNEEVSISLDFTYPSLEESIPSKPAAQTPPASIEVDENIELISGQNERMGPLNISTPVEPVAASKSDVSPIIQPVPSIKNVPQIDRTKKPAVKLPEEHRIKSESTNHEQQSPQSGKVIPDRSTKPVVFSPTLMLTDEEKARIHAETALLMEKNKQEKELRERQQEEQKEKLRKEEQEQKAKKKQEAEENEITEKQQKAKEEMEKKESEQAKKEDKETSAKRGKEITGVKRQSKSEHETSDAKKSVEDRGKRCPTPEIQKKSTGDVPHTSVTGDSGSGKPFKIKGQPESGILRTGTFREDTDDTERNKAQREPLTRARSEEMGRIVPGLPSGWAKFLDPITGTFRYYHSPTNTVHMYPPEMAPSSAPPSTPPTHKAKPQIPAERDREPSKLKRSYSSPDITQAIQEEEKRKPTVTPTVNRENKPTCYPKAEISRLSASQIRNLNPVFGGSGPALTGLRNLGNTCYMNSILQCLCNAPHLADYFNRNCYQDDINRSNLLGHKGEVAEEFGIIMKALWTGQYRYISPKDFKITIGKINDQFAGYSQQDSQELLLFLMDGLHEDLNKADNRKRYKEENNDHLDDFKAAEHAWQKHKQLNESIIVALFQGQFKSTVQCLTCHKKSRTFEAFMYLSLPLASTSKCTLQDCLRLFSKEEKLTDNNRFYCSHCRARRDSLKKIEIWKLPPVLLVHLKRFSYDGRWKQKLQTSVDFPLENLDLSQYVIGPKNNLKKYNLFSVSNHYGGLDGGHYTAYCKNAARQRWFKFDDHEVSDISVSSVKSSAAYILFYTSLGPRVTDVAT
# Numbers stand for hits; 0 = inactive. Cut-off read from the data, not from the text of the source: active = inhibition above about 30%; inactive = the rest.
SMILES,UCHL1 inh,USP10 block,USP7 block,USP8 inh
CCOC(=O)c1ccc(NC(=O)Cn2c(=O)n(-c3ccc(CC(=O)NCc4ccco4)cc3)c(=O)c3ccccc32)cc1,0,33,0,58
c1ccc(COc2ncnc3scc(-c4ccccc4)c23)cc1,0,0,0,0
COc1ccc(Cl)c(NC(=O)C2CC(=O)Nc3cc(-c4ccccc4)nn32)c1 (stereo unspecified),0,0,0,32
CCOc1ccc(C2=NCCNC3=C2C(c2ccccc2)N(c2ccccc2)C3=O)cc1 (stereo unspecified),0,0,0,30
Cc1ccc(CS(=O)(=O)c2cn(CC(=O)NCc3ccco3)c3ccccc23)cc1,0,0,0,34
CCOC(=O)c1ccccc1NC(=O)Cc1c(C)n(C(=O)c2ccc(Cl)cc2)c2ccc(OC)cc12,0,0,0,0
Cc1ccc(CS(=O)(=O)c2cn(CC(=O)NCCc3ccccc3)c3ccccc23)cc1,0,0,0,0
CC1=C(C(=O)Nc2cccnc2)C(c2cccc(OCc3ccccc3)c2)n2nnnc2N1 (stereo unspecified),0,0,0,37
COc1ccc(C2CC(=O)c3ccccc3O2)c(C(=O)O)c1OC (stereo unspecified),0,0,0,0
CCN1CCc2nc(-c3ccc(F)cc3)n(CC(=O)N(CC)c3ccccc3)c(=O)c2C1,0,0,0,48
CCCCC(=O)Nc1cc(=O)[nH]c2nc(Cc3ccccc3)nn12,0,0,0,0
Cc1cccc([C@H]2C[C@@H](O)[C@@H](O)[C@@H]2NC2CCOCC2)c1,0,0,0,0
Cc1cc(NC(=O)Cn2c(=O)n(CC3CCC(C(=O)NCCc4ccccc4)CC3)c(=O)c3ccccc32)n[nH]1 (stereo unspecified),0,0,0,36.5
O=C(CCC1CCCCC1)N1CCN(Cc2nnnn2-c2cccc(F)c2)CC1,0,0,0,0
COc1cccc(-c2cn3c(-c4ccccc4)c(-c4ccccc4)nc3n2-c2cccc(Cl)c2)c1,0,0,0,81
CCc1ccc(NS(=O)(=O)c2ccc(-c3cnc(C)o3)cc2)cc1,0,0,0,0
COC(=O)c1ccc2c(=O)n(CCCCCC(=O)NCCc3ccc(S(N)(=O)=O)cc3)c(=O)[nH]c2c1,0,37.4,0,82.1
Cc1nn(-c2nc3ccccc3[nH]2)c2c1C(c1ccccc1Cl)CC(=O)N2 (stereo unspecified),0,0,0,51.5
Cc1cccc(N2C(=O)/C(=C\c3ccc4c(c3)OCCO4)c3ccccc3C2=O)c1,0,0,0,88
O=C(Nc1ccc2sccc2c1)c1ccc(S(=O)(=O)N2CCOCC2)cc1,0,0,0,0
CCOc1ccc(NC(=O)CN2CCN(Cc3cccc(C)c3)S2(=O)=O)cc1,0,0,0,0
O=c1[nH]/c(=C\c2ccccc2)c(=O)[nH]/c1=C\c1ccccc1,0,0,0,0
O=S(=O)(NCc1ccc2[nH]c3c(c2c1)CCCC3)c1ccccc1,0,0,0,34
CN1CCc2c(sc3c2c(NCc2cccnc2)nc2nnnn23)C1,0,0,0,39
O=C(CCc1ccc(S(=O)(=O)N2CCOCC2)cc1)OCC(=O)c1ccc(-c2ccccc2)cc1,0,38,0,31
SMILES,UCHL1 inh,USP10 block,USP7 block,USP8 inh
N#Cc1ccccc1NC(=O)COC(=O)Cc1c[nH]c2ccccc12,0,0,0,0
Nc1c2c(nc3cc(Cl)ccc13)CCCC2=O,0,0,0,45
CC(Sc1nc2ncc(Cl)cc2[nH]1)C(=O)Nc1ccc2c(c1)OCO2 (stereo unspecified),0,0,0,38
NC(=O)C[n+]1ccn2c(Nc3ccccc3)c(-c3ccccc3O)nc2c1,0,0,0,73
Nc1ccc(NC(=O)c2cc3c(s2)CCC3)cc1[N+](=O)[O-],0,0,0,57.1
CCC(C(=O)C(C)C(O)C(C)CCc1ccc(C)c(O)c1C(=O)O)C1OC(CC)(C2CCC(O)(CC)C(C)O2)CC1C (stereo unspecified),0,61.3,0,0
COc1ccc(-c2nc(SCC(=O)Nc3ccc(C(C)=O)cc3)n[nH]2)cc1,0,0,0,0
Cc1ccc(Nc2c(-c3ccccc3O)nc3c[n+](CC(N)=O)ccn23)cc1,0,0,0,37
CN(CCCNC(=O)c1cccc2c1SCCC2=O)c1ccccc1,0,0,0,40
COc1ccc(C)cc1NS(=O)(=O)c1cc(-c2cnc(C3CC3)o2)ccc1C,0,0,0,0
COCCn1c(SCC(=O)c2ccc(NC(C)=O)cc2F)nc2ccccc21,0,0,0,31.7
Cc1ccc(NC(=O)CNC(=O)c2cc3ccccc3o2)cc1,0,0,0,0
O=C(Nc1cnc(N2CCCCCC2)nc1)c1cc(F)ccc1F,0,0,0,0
Cc1ccc(C(=O)O)cc1NC(=O)C(Sc1cccc(NC(=O)c2cccc(Cl)c2)c1)c1ccccc1 (stereo unspecified),0,34,0,40
COc1ccc(C(CNC(=O)c2cc(-c3ccc(Cl)cc3)on2)N2CCOCC2)cc1 (stereo unspecified),0,0,0,40
Cc1cccc(CNC(=O)c2ccc(-c3nnc(-c4cccc(C)c4)o3)cc2)c1,0,0,0,0
COc1cccc(CC(=O)Nc2cc(F)c3nc(N4CCOCC4)ccc3c2)c1,0,0,0,72
Cc1cc(C)cc(NC(=O)c2cn(-c3cc(N4CCOCC4)ncn3)cn2)c1,0,0,0,0
O=C1NC(c2ccccc2)=N[C@@]12CC[C@@H]1CN(S(=O)(=O)c3ccccc3)C[C@@H]12,0,0,0,0
COc1ccccc1NC(=O)COc1ccc(C(=O)Nc2cc(S(=O)(=O)N3CCCCC3)ccc2C)cc1OC,0,0,0,0
O=C(Nc1ccccc1)c1sccc1Oc1ccc([N+](=O)[O-])c(C(F)(F)F)c1,0,0,0,44
O=C(O)CCCCc1cc(O)cc(O)c1,0,0,0,0
COc1cccc(CC(=O)Nc2cnc(-c3ccc(Cl)cc3)nc2)c1,0,0,0,79
COc1cc(Cl)ccc1Nc1ncc(C(=O)Nc2cc(OC)c(OC)c(OC)c2)c2ccccc12,0,0,0,33
COc1ccc(-c2c[nH]n3c(=O)c(CCO)c(C)nc23)cc1OC,0,0,0,0
SMILES,UCHL1 inh,USP10 block,USP7 block,USP8 inh
COc1ccccc1-c1csc(-c2ccccn2)n1,0,0,0,0
Cc1cccc(N2C(=O)/C(=C\c3ccc4c(c3)OCO4)c3ccccc3C2=O)c1,0,0,0,76
CC(=O)N1CCC(C)(c2cc(C(=O)NCC3CCC3)nc(C)n2)CC1,0,0,0,0
COc1ccc(OC)c(NC(=O)c2cc(Cl)ccc2OC)c1,0,0,0,0
CN1CCN(CCNC(=O)c2cc3cn(C4CCCC4)cc3s2)CC1,0,0,0,0
CS(=O)(=O)N1CCN(c2ccc(NC(=O)COc3ccccc3)cc2)CC1,0,0,0,0
COc1cccc(-c2cc(C(F)(F)F)c3c(-c4ccccc4)nn(-c4ccccc4)c3n2)c1,0,0,0,0
Fc1ccc(-c2nn3c(-c4ccc5c(c4)OCO5)nnc3s2)cc1,0,0,0,64
COc1cccc(C2CC(c3ccccc3)=NC3(CCN(C)CC3)N2)c1O (stereo unspecified),0,0,0,0
Fc1ccc(NCc2nc3ccccc3n2Cc2ccccc2)cc1,0,0,0,0
O=C(NC1(c2nc(-c3cnccn3)no2)CCCCC1)c1cnccn1,0,0,0,0
